# Pf growth 48h: P. falciparum growth inhibition at 48 hours (one generation); P. falciparum luciferase growth in erythrocytes, 48 h; Potency, µM (top dose mostly 28.7 µM), for inactives: at the highest dose activity change, negative = inhibition, hits mostly inhibitors; hit rate 5.9% among 310,000; AID 504832; further: on the % scale 0 is the no-effect control and ±100 the full control effect
#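 Erythrocytes infected with P. falciparum carrying an integrated firefly luciferase reporter (2% hematocrit, 0.1% parasitemia final) were exposed to compounds in RPMI 1640 with 0.5% Albumax at 37 C, 5% CO2. Growth inhibition was scored as reduced luminescence.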
# NS1 inh: inhibitors of influenza NS1 protein function; Potency, µM (top dose mostly 46.1 µM), without a hit: at the highest dose activity, positive = more growth; hit rate 0.4% among 270,000; calls by dose curve; further: actives are rising curves; nearly all actives have a fitted effect of over 50% in size
#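 In this qHTS, NS1 from influenza A is expressed in budding yeast, where it slows growth. Cells are switched from glucose to 2% galactose medium (pH 6.0, -URA), treated with compound, and growth recovery is read at OD600.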
# HCV inhibitor: HCV inhibition; Huh7.5.1 HCVcc-Cre infection, luciferase reporter, 44 h; Potency, µM (titrated, usually from 41.8 µM), for the others: at the top dose activity change, negative = inhibition, hits mostly inhibitors; hit rate 3.4% among 340,000; further: on the % scale 0 is the no-effect control and ±100 the full control effect
#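 Whole-lifecycle infectious HCVcc-Cre system; cells 1,000/well, compound then virus (~0.5 moi) added 4 h after plating, 44 h culture. Luciferase read 15 sec following 15 min substrate incubation, room temp.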
# AMA1 RON2 block: disrupts binding of P. falciparum AMA1 to RON2; AlphaScreen AMA1-biotinylated RON2 peptide binding; Potency, µM (top dose mostly 58.2 µM), inactives show at the highest dose activity change, negative = inhibition, most hits filed as inhibitors; hit rate 0.2% among 360,000;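 further: 0% = vehicle wells and -100% = peptide control; nearly all actives have a fitted effect of over 45% in size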
#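 AMA1 (3D7) with his tag at 25 nM final met compounds first, then biotinylated RON2 peptide at 25 nM; detection used donor plus acceptor beads, 10 µg/mL apiece, read by AlphaScreen after 30 min at room temperature.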
# Pf growth 96h: P. falciparum growth inhibition at 96 hour, primary screen for plastid delayed-death inhibitors; P. falciparum luciferase reporter growth, 96 h; Potency, µM (titrated, usually from 28.7 µM), inactives show top-dose activity change, negative = inhibition, hits mostly inhibitors; hit rate 6.9% among 320,000; further: on the % scale 0 is the no-effect control and ±100 the full control effect
#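 Readout is luminescence from an integrated firefly luciferase in P. falciparum. Red cells, 2% hematocrit and 0.05% parasitemia final, were cultured with compound through two parasite generations (96 hours) at 37 C, 5% CO2.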
# SARS PLP yeast: inhibitors of SARS-CoV papain-like protease in yeast; S. cerevisiae expressing SARS-CoV PLpro, growth rescue; Potency, µM (titrated, usually from 32.9 µM), for inactives: at the top dose activity, positive = growth rescue, usual class: activators; hit rate 0.19% among 330,000; AID 485353; calls by dose curve; further: 0% is about no effect; nearly all actives have a fitted effect of over 55% in size
# An asterisk follows results filed as active; u = inconclusive; x = no result shown; [ ] = dose if it differs, or a comment. In the library only some 12% were active in any assay of this set; here they are far more common. Unless noted, the call rests on the fitted dose curve; in most records, active means well fitted curve in the direction sought with a large enough effect; inconclusive means small, poorly fitted or top-dose-only effect, or another doubt; inactive means no such curve, though single readings can be large; an effect the other way counts as inactive or inconclusive. Potency means the concentration at half of the fitted maximal effect.
SMILES,Pf growth 48h,NS1 inh,HCV inhibitor,AMA1 RON2 block,Pf growth 96h,SARS PLP yeast
Cc1cc(NC(=O)CCN2CCC(C)CC2)ccc1Br,7%,4%,u,-1%,u,2%
COc1ccc(CNC(=O)c2cc(C3CC3)nc3c2cnn3C(C)C)cc1,13µM*,x,2.2µM*,5%,15µM*,-2%
CC(C)(C)NC(=O)[C@@H]1CC[C@@H]2[C@@H]3CC[C@@H]4NC(=O)C=C[C@@]4(C)[C@H]3CC[C@]21C,-17%[12.8 µM],x,x,x,-19%[12.8 µM],x
Cc1cccc(NC(=O)CN2C(=O)N/C(=C\c3ccccc3OCc3ccc(C(=O)O)cc3)C2=O)c1,-17%,7%,19%,4%,14%,-2%
COc1ccccc1CN1CCN(C(=O)c2cccc3ccccc23)CC1,x,x,5%,u,x,x
COc1ccc(-n2c(NCCN(C)C)nc3sc4c(c3c2=O)CCCCC4)cc1,x,-3%,u,-1%,u,10%
O=C(COc1ccc(Cl)cc1Br)OCC(=O)c1ccc[nH]1,x,x,16%,-2%,x,-3%
CCN1CCN(C2=C(NS(=O)(=O)c3ccc(C)cc3)C(=O)c3ccccc3C2=O)CC1,2.9µM*,2%,u,0%,1.7µM*,-4%
COc1ccc2c(c1)C(c1ccc(Cl)cc1)NC(=O)C2 (configuration not stated),u,x,2%,1%,u,2%
Cc1c(C(=O)NCc2ccc3c(c2)OCO3)sc(=O)n1Cc1cccc(F)c1,x,x,x,-15%,x,x
CCOc1ccc(-c2cc(C(=O)NCCCN3CCCC3)c3ccccc3n2)cc1,12µM*,1%,u,-11%,-7%,1%
CC1=CC(=O)C(Sc2ccc(C)cc2)=CC1=O,x,x,x,13µM*,x,x
CC1(c2nnc(Cc3ccccc3)o2)CC(c2ccncc2)=NO1 (configuration not stated),x,x,-7%,0%,x,x
CCn1cnc2c1c(=O)n(CC(=O)OC)c(=O)n2Cc1ccccc1,u,1%,-1%,-7%,u,0%
O=C1CC(CC(=O)N/N=C/c2ccccc2[N+](=O)[O-])=NN1,-9%,6.3µM*,23%,46%,u,24%
CC(=O)N[C@@H]1C(O)OC(CO)C(O)C1O (some centres not stated),-7%,x,x,x,-21%,x
O=C(CN(Cc1ccco1)C(=O)CNS(=O)(=O)c1ccc(Cl)cc1)NCC1CCCO1 (configuration not stated),1.9µM*,-10%,3%,-15%,0%,-1%
CN(Cc1nccn1C)C(=O)c1cc(COc2cccc(C(F)(F)F)c2)on1,-9%,2%,u,-7%,9.3µM*,-2%
O=C(C1CC1)N1CCc2cc(Br)cc(S(=O)(=O)N3CCOCC3)c21,5.2µM*,-37%,-13%,2%,37%,-23%
Cc1cccc(S(=O)(=O)Nc2ccc(-n3c(C)nc4ccccc4c3=O)cc2)c1,u,x,1%,1%,-15%,2%
COCCN1CC(=O)N2C(c3cccc(C)c3)c3[nH]c4ccccc4c3C[C@H]2C1=O (some centres not stated),13µM*,3%,4%,-4%,12µM*,1%
COc1ccc(CCNC(=O)c2ccc(CSc3ccc(Cl)cc3)o2)cc1OC,x,x,x,-35%,x,x
CCN(CC)C(=O)Cn1cc(/C=C(\C#N)C(=O)N2CCN(c3ccccc3)CC2)c2ccccc21,u,27%,u,-11%,10µM*,2%
CCOC(=O)[C@H](CCc1ccccc1)N[C@@H](C)C(=O)N1CCC[C@@H]1C(=O)O,0%,x,13%,27%,0%,x
COc1ccc(C(=O)OCc2ccc(C)cc2)cc1S(=O)(=O)N1CCOCC1,u,x,u,-10%,u,-1%

# Screens deposited in PubChem by National Center for Advancing Translational Sciences (NCATS).
